# The sample as a whole holds a higher share of hits than the screen did.
# L3MBTL1 inh – blocks human L3MBTL1; 0.66% of 230,000 active; Potency, µM (highest dose often 57.1 µM), without a hit: at the highest dose activity, negative = inhibition, actives largely listed as inhibitors; AlphaScreen L3MBTL1–H3K9me1 peptide binding; Q9Y468; AID 485360; also: nearly all actives have a fitted effect of over 60% in size
#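 AlphaScreen assay: L3MBTL1 (50 nM final) was preincubated 30 min at room temperature with biotinylated H3(1-15)K9me1 peptide (75 nM final), then 30 min with library compounds; streptavidin donor and nickel chelate acceptor beads (10 ug/mL final) added, 30 min dark.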
# BLM helicase inh – blocks DNA unwinding by human BLM helicase. recombinant BLM DNA unwinding, fluorescence dequenching. Potency, µM (highest dose often 56.1 µM), inactives show at the highest dose activity change, negative = inhibition, most hits filed as inhibitors. 0.2% of 350,000 active. AID 2528;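 also: plate controls were vehicle for no effect and no enzyme for full effect; nearly all actives have a fitted effect of over 35% in size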
# RGS12 GoLoco inh – RGS12 GoLoco-Gai1 interaction inhibition; Gai1:RGS12 GoLoco peptide FP, rhodamine, 10 min; 0.44% of 230,000 active; P63096; Potency, µM (top dose mostly 61.6 µM), for the others: at the top dose activity, negative = inhibition, actives largely listed as inhibitors; active = well fitted inhibition curve with a large enough effect, not every such curve was filed as active; inactive = no such curve, though single readings can be large or run the other way; also: nearly all actives have a fitted effect of over 30% in size
# Target sequence (P63096 whole entry, looked up): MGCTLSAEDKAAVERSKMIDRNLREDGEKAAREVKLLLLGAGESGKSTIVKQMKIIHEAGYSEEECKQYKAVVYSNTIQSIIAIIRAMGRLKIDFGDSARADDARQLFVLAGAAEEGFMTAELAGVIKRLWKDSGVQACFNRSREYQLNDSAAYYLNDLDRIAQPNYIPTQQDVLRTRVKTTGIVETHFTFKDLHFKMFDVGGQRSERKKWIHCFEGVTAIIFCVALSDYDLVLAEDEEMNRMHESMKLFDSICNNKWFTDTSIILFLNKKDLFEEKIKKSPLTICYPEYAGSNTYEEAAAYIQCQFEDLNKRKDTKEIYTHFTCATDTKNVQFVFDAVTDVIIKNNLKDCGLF
# JMJD2E inh – JMJD2E (human) inhibition. Potency, µM (highest dose often 57.1 µM), inactives show at the top dose activity change, negative = inhibition, most hits filed as inhibitors. JMJD2E catalytic domain, FDH-coupled NADH fluorescence (FDH is formaldehyde dehydrogenase). B2RXH2. 1.6% of 230,000 active; active = well fitted inhibition curve with a large enough effect, not every such curve was filed as active; inconclusive = small, poorly fitted or top-dose-only effect, or another doubt; inactive = no such curve, though single readings can be large or run the other way;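 also: 0% = wells with enzyme and -100% = buffer wells without enzyme; nearly all actives have a fitted effect of over 50% in size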
# RECQ1 inh – RECQ1 (human) helicase inhibition; P46063; RECQ1 DNA unwinding, red fluorescence kinetic read; Potency, µM (series often up to 57.3 µM), inactives show top-dose activity, negative = inhibition, most hits filed as inhibitors; 0.54% of 240,000 active; AID 2549;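 also: plate controls were vehicle for no effect and no enzyme for full effect; nearly all actives have a fitted effect of over 30% in size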
#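 50 nM RECQ1T1 preincubated 15 min with compound in Tris pH 8.0 buffer with MgCl2, DTT, Tween-20 and 2.5 ug/ml poly(dI-dC); started with 200 nM TAMRA/BHQ-2 forked duplex and 2 mM ATP. Unwinding read as fluorescence (525/598 nm), two reads 2 h apart.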
# APEX1 inh – APE1 (human) endonuclease inhibition | recombinant APE1, TAMRA/BHQ-2 abasic DNA cleavage fluorescence | AID 2517 | Potency, µM (highest dose often 65.8 µM), for inactives: at the top dose activity change, negative = inhibition, hits mostly inhibitors | 0.35% of 350,000 active;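 also: plate controls were vehicle for no effect and reference inhibitor for full effect; nearly all actives have a fitted effect of over 55% in size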
# Target sequence (P27695 whole entry, looked up): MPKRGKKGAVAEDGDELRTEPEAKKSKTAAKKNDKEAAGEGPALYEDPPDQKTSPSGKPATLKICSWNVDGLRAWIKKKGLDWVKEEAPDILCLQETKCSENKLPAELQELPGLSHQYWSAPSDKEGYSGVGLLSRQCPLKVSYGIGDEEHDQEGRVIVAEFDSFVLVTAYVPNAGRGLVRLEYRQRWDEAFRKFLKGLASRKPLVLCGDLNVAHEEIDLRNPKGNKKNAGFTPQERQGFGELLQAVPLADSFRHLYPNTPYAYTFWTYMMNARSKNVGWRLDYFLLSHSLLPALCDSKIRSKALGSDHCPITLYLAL
#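 Step 1: APE1 (0.75 nM) with compound, 15 min RT. Step 2: add 50 nM fluorophore/quencher THF duplex. Step 3: three fluorescence reads 60 s apart (525/598 nm); read 3 minus read 1 = reaction progress.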
# Numbers without * were called inactive; i = inactive; ? = inconclusive; . = no result given; ! = a repeat was not active; [ ] = dose if it differs, or a comment. Unless noted, calls follow the shape of the dose curve; as a rule, active = well fitted curve in the direction sought with a large enough effect; inconclusive = small, poorly fitted or top-dose-only effect, or another doubt; inactive = no such curve, though single readings can be large; an effect the other way counts as inactive or inconclusive. Unless noted, % is scaled to controls: 0 for no effect and ±100 for the full control effect; potency is read from the fitted curve at half-maximal effect.
SMILES,L3MBTL1 inh,BLM helicase inh,RGS12 GoLoco inh,JMJD2E inh,RECQ1 inh,APEX1 inh
Cc1cc(N)ccc1N1CCCC1,-14%,-16%,14µM*,-28%,-21%,2%
O=C(/C=C/c1ccc(Br)o1)NC(c1ccccc1)c1ccccc1,-10%,-3%,-9%,-22%,-10%,7%
Cc1c2oc3c(C)ccc(C(=O)N[C@@H]4C(=O)N[C@@H](C(C)C)C(=O)N5CCC[C@@H]5C(=O)N(C)CC(=O)N(C)[C@@H](C(C)C)C(=O)O[C@H]4C)c3nc-2c(C(=O)N[C@@H]2C(=O)N[C@@H](C(C)C)C(=O)N3CCC[C@@H]3C(=O)N(C)CC(=O)N(C)[C@@H](C(C)C)C(=O)O[C@H]2C)c(N)c1=O,.,-18%,7%,?,2.8µM*,?
C=CCOC(=O)C1(C(NC(=O)OC)c2ccccc2)C(=O)Cc2ccccc21 (stereo not drawn),.,4%,0%,4%,0%,2%
CC(=O)N1CCN(CC(=O)Nc2cc([N+](=O)[O-])ccc2Cl)CC1,.,3%,-1%,-10%,-7%,?
O=C(COC(=O)c1cc(-c2ccco2)nc2ccccc12)NCc1ccccc1,.,-8%,5%,?,-5%,-1%
Cc1ccc(C(=O)NN2C(=O)/C(=C/c3cn(C)c4ccccc34)SC2=S)cc1,27%,-1%,22µM*,-8%,i,7%
Cc1ncc(CO)c(/C=N/NC(=O)c2ccc(Br)cc2)c1O,?,8%,6%,?,3%,2%
Cc1ccc(CNC(=O)c2cccc(Nc3nc4ccccc4n4nnnc34)c2)cc1,.,-6%,.,.,.,.
COCCCN=C1NN=C(c2cc(C)n(-c3ccccc3F)c2C)CS1,-26%,-4%,1%,32µM*,-7%,-5%
O=c1[nH]c(-[n+]2ccccc2)c(/C=N/N=C(\[O-])c2ccccc2)s1,.,-6%,6%,-2%,13%,?
O=C(OC[C@H]1O[C@@H](OC(=O)c2cc(O)c(O)c(OC(=O)c3cc(O)c(O)c(O)c3)c2)[C@H](OC(=O)c2cc(O)c(O)c(OC(=O)c3cc(O)c(O)c(O)c3)c2)[C@@H](OC(=O)c2cc(O)c(O)c(OC(=O)c3cc(O)c(O)c(O)c3)c2)[C@@H]1OC(=O)c1cc(O)c(O)c(OC(=O)c2cc(O)c(O)c(O)c2)c1)c1cc(O)c(O)c(OC(=O)c2cc(O)c(O)c(O)c2)c1,0.1µM*,.,.,.,.,0.0053µM*
O=C1/C(=C/c2ccco2)CCC1C1CCCC1 (stereo not drawn),.,-3%,36%,-1%,-1%,2%
Cc1cccc(C(=O)Nc2nnc(SCC(=O)Nc3ccc4c(c3)oc3ccccc34)s2)c1,-2%,-7%,7.9µM*,-12%,-3%,-1%
O=C(c1ccc2c(c1)N(Cc1ccccc1)C(=O)c1ccccc1S2(=O)=O)N1CCCCCC1,.,-8%,.,.,.,.
CC1(C)c2ssc(=S)c2-c2ccccc2N1C(=O)CSC1=NCCS1,14µM*,-5%,8%,2%,3%,1%
CCOC(=O)CSc1[nH]c2cc(OC)ccc2c1[N+](=O)[O-],-6%,1%,-7%,-4%,11%,-6%
CN1/C(=C\C=N\O)C(C)(C)c2ccccc21,-4%,-3%,17%,-6%,-4%,3%
O=c1cc(O)c2ccc(O)cc2o1,9%,0%,6%,?,i,15%
COc1ccc(NCC(O)Cn2c(C)c(C)c3ccccc32)cc1 (stereo not drawn),?,-11%,8%,-2%,-23%,-6%
COc1ccc(CNC(=O)C2CCN(C(=O)N3CCOc4ccc(Cl)cc43)CC2)cc1,.,-17%,.,.,.,.
COc1ccc(-c2nn(-c3ccccc3)cc2C=O)cc1[N+](=O)[O-],5%,-11%,.,.,.,21%
Brc1ccc(-c2nc3ccccn3c2Nc2ccc3c(c2)OCCO3)o1,.,-4%,.,.,.,.
O=C(O)C1(C(=O)O)CCC1.[NH2-].[NH2-].[Pt+2],.,-6%,.,.,-28%,11µM*
Cc1c(N=NC2=C(O)CCCC2=O)c(=O)n(-c2ccccc2)n1C,-8%,-6%,18µM*,-8%,-9%,-4%
SMILES,L3MBTL1 inh,BLM helicase inh,RGS12 GoLoco inh,JMJD2E inh,RECQ1 inh,APEX1 inh
O=C(CCN1CCC(c2ccccc2)C1)c1ccc2c(c1)OCCO2 (stereo not drawn),.,-6%,-2%,18µM*,-9%,-5%
O=[N+]([O-])c1c(Nc2ccccn2)cc(Cl)c2nonc12,.,?,-38%,1µM*,90%,-4%
CCCCC(CC)C1OCC(C[N+]2(C)CCOCC2)O1 (stereo not drawn),3%,3%,10µM*,-12%,1%,13%
CC(=O)N1CCCc2cc(S(=O)(=O)CCC(=O)N3CCN(c4cccc(C)c4)C(C)C3)ccc21 (stereo not drawn),.,-6%,1%,-21%,-3%,?
Cn1c(SCc2cc(=O)c3cc(Cl)ccc3[nH]2)nnc1-c1ccccc1,.,2%,.,.,.,.
COc1cc(/C=C2/SC(=S)N(CC(=O)O)C2=O)ccc1OCC(=O)Nc1ccc(C)c(C)c1,.,?,.,.,.,4.7µM*
CCNc1ncc2nc(-c3ccc(OC)cc3)c(=O)n(CCC#N)c2n1,.,-2%,-10%,.,-9%,-1%
CC(=O)C(C(C)=O)c1c(Cl)c(O)c(O)c2c(C(=O)c3ccccc3)coc12,-20%,-11%,-25%,16µM*,-21%,-1%
O=C(O)c1ccc(/C=C/c2ccc3cccc(O)c3n2)cc1,.,-20%,6%,8.9µM*,i,-2%
Cc1cc([N+](=O)[O-])nn1CC(=O)N/N=C/c1ccc(O)cc1O,.,-2%,7%,13µM*,20%,3%
CN(C)c1cc2c(c(N(C)C)c1)C(=O)c1ccccc1C2=O,18µM*,-5%,31%,-2%,-2%,-6%
O=c1c2ccccc2nc(N/N=C/c2c(O)ccc3ccccc23)n1O,?,-23%,9%,11µM*,-25%,10%
O=C(CCCSc1nc2ccccc2[nH]1)NC1CCCCC1,.,-2%,1%,6%,-4%,0%
O=c1cc(-c2ccccc2)[nH]c2[nH]n(-c3ccccc3)c(=O)c12,-4%,-2%,5%,3%,1%,-2%
Cc1onc(-c2ccccc2)c1C(=O)NC(=S)NNC(=O)c1ccc(O)cc1O,-21%,-1%,-6%,11µM*,-8%,5%
Cc1ccc(Cl)cc1NC(=O)c1cc(-c2ccc3c(c2)OCCO3)on1,.,-2%,.,.,.,.
COc1cccc([C@@H]2Oc3ccc(Br)cc3C[C@H]2OC(=O)Nc2ccc(OC(F)F)cc2)c1,.,-17%,-9%,2%,-9%,-3%
COc1ccc(CNC(=O)c2cc3cccc4c3n2CC(C)S4)c(OC)c1 (stereo not drawn),.,-29%,.,.,.,.
COc1ccc(NC(=O)CN(C)C(=O)c2cccc(Oc3ccccc3)c2)cc1,-3%,.,.,.,.,-9%
Cc1ccc(S(=O)(=O)/N=C2/C=C(Sc3ncn[nH]3)C(=O)c3ccccc32)c(C)c1,?,28µM*,-27%,8.9µM*,-12%,-6%

# High-throughput results as filed in PubChem BioAssay.
